# Source: the supplement of paper PMC6555819
# How the values were obtained:
# Assay in all cases: PBM binding z-score (relative to random genomic background probes); higher = stronger binding; sequences stand for … in GC…GCGATTGACAGCGTAGAATGAAGG
# [1] = test system: PPARg:RXRa DBDmut IVT, anti-RXR (DBD mutation: RXRa K156A/R161A, NR concentration 270 nM, RXRa partner concentration 90 nM)
# Outline: (§1)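 Binding z-scores were set against random background probes. The data came from custom Agilent 4×180K protein-binding microarrays carrying double-stranded probes with 34-nt variable regions, incubated 1 h with ligand-free nuclear receptor dimers. Partner-specific antibodies detected binding, and scanned fluorescence was regression-normalized.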
# [2] = test system: PPARg:RXRa IVT, anti-PPARg (NR concentration 270 nM, RXRa partner concentration 90 nM)
# Outline: as §1
# [3] = test system: PPARg DBDmut:RXRa IVT, anti-PPARg (DBD mutation: PPARg1 K132A/R137A, NR concentration 270 nM, RXRa partner concentration 90 nM)
# Outline: as §1
# [4] = test system: PPARg DBDmut IVT, anti-PPARg (DBD mutation: PPARg1 K132A/R137A, NR concentration 270 nM)
# Outline: as §1
# [5] = test system: PPARg homodimer (NR concentration 180 nM)
# Outline: as §1
# [6] = test system: PXR:RXRa (NR concentration 270 nM, RXRa partner concentration 90 nM)
# Outline: as §1
# [7] = test system: PXR homodimer (NR concentration 270 nM)
# Outline: as §1
# [8] = test system: RARa:RXR (NR concentration 270 nM, RXRa partner concentration 90 nM)
# Outline: as §1
# [9] = test system: RARa homodimer (NR concentration 270 nM)
# Outline: as §1
# [10] = test system: RARb:RXRa (NR concentration 270 nM, RXRa partner concentration 90 nM)
# Outline: as §1
Sequence,PBM binding z-score [1],PBM binding z-score [2],PBM binding z-score [3],PBM binding z-score [4],PBM binding z-score [5],PBM binding z-score [6],PBM binding z-score [7],PBM binding z-score [8],PBM binding z-score [9],PBM binding z-score [10]
TCGAGTAGGTTAGTCGGGTCATTCAGCCAACATA,2.57,3.67,-0.174,-0.903,1.13,2.57,1.01,2.77,-0.535,1.79
GTAGACAGGTGAAACGCAGGTAACTCAGGGTGGC,1.08,0.827,-0.547,-0.798,-0.292,-0.0707,-0.535,0.264,-0.278,0.688
ATCTTTAGGTAAGACTCAGTTCAGTGAAGAACGC,0.866,0.683,1.19,0.877,0.751,1.35,1.56,0.837,1.14,0.585
CGTACTGGGCCAAAGGTCATTGATTCCAATGCTC,5.43,7,0.296,-0.116,4.18,5.73,2.15,6.41,1.62,4.54
TAGAGTAGGTTACCAATGGGGCATTCAGCTTTCT,4.68,4.33,0.638,0.725,1.06,0.312,0.223,0.669,1.18,1.33
TCATATAGGTAAACGGGTGAAAGTCCGTAAGTTA,4.54,4.35,1.22,1.51,0.689,0.621,0.241,0.612,0.587,0.567
CCTTACCGGTCACGAGGTTATAGCACGACGAGCG,1.09,2.32,0.31,0.533,2.18,1.92,0.733,2.66,1.45,3.73
CATCAAAGTTCAAGGTAACGTAACAGAAAGCAGC,0.753,1.84,1.29,1.96,2.92,4.19,2.76,3.44,2.21,5.31
CGTCCAAGGTCAAAGGTCAGTCAAGAGATGACGG,3.88,5.75,0.706,-0.299,2.8,7.08,1.81,9.03,1.5,5.97
ACTTACAGGTCAACGAGGTTATAGCACGCGTATA,4.4,4.7,1.92,1.44,2.53,5.25,5.38,4.94,1.81,4.52
ACAGACTGGTGAGTGAAGGTAACTCAGCTGGACG,-0.695,-0.409,-0.15,-0.348,0.0199,-0.565,-0.163,-0.434,-0.0964,-0.281
GATACAGGGTCAAGCCCAGAGTACGCGTATTGAT,3.47,4.08,0.821,-0.0259,2.23,3.87,0.125,4.85,0.476,4.53
TCGAGTAGGTTAACAATGGGGCATTCAGCTTTCT,3.65,2.78,0.124,0.191,0.25,0.403,-0.277,0.753,-0.553,0.976
CCTCAAAGTTCAAGGTAACGTAACAGAAAGCAGC,0.797,0.928,0.66,0.159,3.58,4.18,2.53,3.49,2.16,5.26
CCTTGCGGGTCACTCCAGGTTATAGCATCGGAGT,4.56,4.95,0.399,0.356,1.54,4.59,0.258,3.14,0.115,3.11
GCGACTTGGGCAAAGCAGGTTACCATAAGGTTGG,-0.00446,-0.245,-0.728,-1.56,-0.641,-0.189,-0.923,0.287,-1.35,-0.0319
CGAACTAGGTCAAGGACACTGAATCTCCGCACGC,8.19,8.2,2.38,0.508,1.58,1.44,0.0266,1.97,0.291,4.04
TCTATTAGTTGATTAGGGAAACCGAAACAGCGGA,2.16,0.295,0.834,0.978,1.03,0.624,1.07,0.778,1.68,0.394
TCATATAGGTAAATTCTAGGTGAAAGTCCGATCT,3.83,4.08,1.26,1.32,1.09,0.778,0.524,1.22,1.61,0.593
CGAACTAGGTCATCCCGGACAGTGAATACATTGA,7.94,8.33,3.25,4.44,4.1,1.56,0.96,2.24,1.88,3.69
CCTTACGGGTCACGAGGTAATAGCACGACGAGCG,4.44,5.5,3.05,1.21,4.14,4.07,0.0228,5.59,1.16,4.46
TAGCCTAGGTCATGGGCAAGTATACCACGCGAAC,1.64,3.48,-0.144,0.186,1.13,1.51,-0.303,2.48,-0.000605,4.09
TCATATAGGTAAAAGGTGCAAGTCGGTGTGGTAA,4.71,3.76,0.923,0.831,1.63,0.954,0.487,0.733,1.23,0.917
AGAATGAGGTTACCAAAGATCAAGGAAACGCTTG,3.78,3.43,0.922,0.563,0.97,2.06,-0.325,2.48,-0.42,2.25
ATATTTAGGTTATCGGGTCATTCAGTTTGCGCAT,6.89,6.64,4.67,4.42,4.15,3.9,8.95,4.06,4.33,2.93

Sequence,PBM binding z-score [1],PBM binding z-score [2],PBM binding z-score [3],PBM binding z-score [4],PBM binding z-score [5],PBM binding z-score [6],PBM binding z-score [7],PBM binding z-score [8],PBM binding z-score [9],PBM binding z-score [10]
GCGACTGAGGCAAAGCAGGTTACCATAAGGTTGG,0.099,-0.228,-1.27,-1.26,-0.646,-0.22,-0.398,0.0827,-0.323,-0.412
CCGACTGGGGCATAACGTTACCATAAGCCAGCCC,2.66,1.66,-0.938,-1.07,-0.33,-0.824,-0.237,-0.522,0.566,0.162
GCAACTGGGGCAAAGCAGGTTACCATAAGGTTGG,5.89,5.52,0.219,-0.357,-0.0265,0.339,-0.607,0.838,-0.392,0.995
GCTAGTTGGTCTGTAAAAGGTCACACACCGGTCG,0.547,2.28,0.389,-0.363,4.38,4.79,1.16,5.54,1.67,3.87
AGAACGAGGGCACGCTGAGTTGATAGTAGAGTAG,4.08,3.89,0.542,0.293,0.125,1.26,0.49,0.759,-0.324,2.57
TCTTGTAGATCAGTAGGTTAAGAAAGCTGGCCAA,2.89,2.61,0.246,0.243,0.822,0.448,0.0641,0.921,0.433,0.272
GTACCAAGGTGAATAGGTCGTTTATGAGTAGGCG,1.82,2.43,0.986,0.34,1.17,1,0.0793,1.92,0.555,2.01
GCAGACAGGTGAACCGCAGGTAACTCAGGGTGGC,0.713,0.87,-0.564,-0.733,-0.518,0.615,-0.535,1.09,-0.768,0.901
TAGCCTAGGTCAGATCGGGCCAGTATACGCTATA,0.415,1.78,0.225,-0.375,0.0641,1.01,-0.518,1.42,-0.937,3.02
CGTCCAAGGTCAGAGAGGTCGGTGAATGCCGAGT,2.42,2.66,-0.525,-1.08,0.814,3.88,5.12,2.96,-0.301,4.51
CGTCCAAGGTCACAGGTCAGTGAAGAGATGACGG,4,5.24,0.709,0.624,2.75,4.99,0.786,6.06,1.32,5.63
CCTACTGGGCCATCAGGTCGTTGATATCAACGTT,4.23,4.12,-0.38,-0.752,0.382,0.0795,-0.323,0.272,-0.616,0.569
TCGAGTAGGTTACCAATGGGACATTCAGCTTTCT,2.84,2.43,-0.217,0.266,-0.26,0.0751,-0.84,0.149,-0.599,0.695
CGTCCAAGGTCAATGCTACGTCAGTGAAAGCATT,3.21,3.16,1.41,-0.403,2.71,3.7,0.586,3.85,0.867,4.96
CCTGCTAGGTCAATGGTCAGCTATAGCAGCTCGC,4.67,3.79,-0.186,-0.414,1.14,0.849,-0.745,1.57,-0.658,3.75
CAGCCTAGGTCAGGGCCAGTATAGGAGGAACGTT,0.848,1.84,-0.882,-1.52,1.03,0.272,-0.731,1.2,-0.0375,3.6
CTCGAAAGGTCGGTTGAGGTGAGCATACGGATAA,-0.122,1.01,-0.332,-0.0105,0.799,2.9,-0.0982,2.5,0.0392,3.09
TTACCAAGGTGAGCTGAAGTCGTTGATCCAACTC,0.859,1.48,-0.768,-0.947,-0.94,-0.181,-0.685,-0.105,-0.713,0.929
CCTTGCGGGTCACGAGGTTATAGCACGACGAGCG,5.74,6.59,3.45,2.14,3.48,4.41,0.214,6.01,0.851,4.47
ATATGTAGGTTAGCTGGGATCATTCAGACTAGGC,6.87,5.92,1.97,2.29,0.83,1.21,0.543,0.547,0.6,0.723
AGTATGAGGTTATTAAGATCAGGGAATTGCGGTC,0.549,1.51,1.49,0.314,1.11,1.5,0.942,1.55,1.05,1.4
GGAACCAGGGCATTCGAGTTGATAGCATGGCGAT,3.39,2.91,-0.295,0.956,1.01,2.12,0.865,0.882,0.0816,1.72
CCTACTGGGCCCAAGGTCATTGATTCCAATGCTC,-0.0484,3.05,-0.816,-1.27,1.42,3.24,1.78,3.17,0.145,2.79
AATACAGGGTCATCGTAAGCCAGAGTACGCACAG,2.67,4.15,1.58,1.04,1.65,4.05,1,4.6,0.623,4.43
